Results from PubChem BioAssay (NCATS).
Records with an inconclusive call do not appear. Entries that show only a call come without a potency. Active and inactive are the calls of the source. Calls follow the shape of the dose curve; as a rule, active = well fitted inhibition curve with a large enough effect; inconclusive = small, poorly fitted or top-dose-only effect; inactive = flat fitted curve, though single readings scatter.

Test system: CP203
Experiment: qHTS profiling for inhibitors of Plasmodium falciparum proliferation (AID 504749); also: nearly all actives have a fitted effect of over 60% in size
Conditions: P. falciparum in erythrocytes, SYBR Green DNA, 72 h; series mostly up to 28.7 µM
Source text: NIH National Institute of Allergy and Infectious Diseases [NIAID] NIH Chemical Genomics Center [NCGC] MLPCN Grant: None Assay Provider: Xinzhuan Su, NIAID NCGC Assay Overview: Plasmodium falciparum is a virulent malarial parasite that kills 1-2 million people worldwide each year. Transmitted by mosquitoes, the sporozoite form of the parasite enters the blood stream to infect hepatocytes, where they become merozoites that infect red blood cells (erythrocytes). Within erythrocytes, merozoites begin a […] cycle of growth and division, after which the parasite is released to infect new red blood cells. Gametocytes, which form within erythrocytes as well, circulate in the bloodstream and are ingested by the mosquito, thereby completing the life cycle. To profile malarial isolates for differential chemical responses and to identify inhibitors of malarial growth, an assay that measures P. falciparum growth and replication within erythrocytes was employed. This assay uses a DNA binding fluorescent dye (SYBR Green) to detect parasite DNA following cell lysis. Because mature erythrocytes lack DNA, only Plasmodium-derived DNA is detected.
NCGC Assay Protocol Summary: The SYBR Green viability assay was adapted from a method described previously (Plouffe et al., 2008). For screening 3 ul culture medium was dispensed into 1536 well black clear bottom plates (Aurora Biotechnologies) using a Multidrop Combi (Thermo Fisher Scientific Inc.), 23 nL compounds in DMSO were added by a pin tool (Kalypsys), and 5 ul of erythrocytes infected with P. falciparum (0.3% parasitemia, 2.5% hematocrit final concentration) were added. The plates were incubated at 37 C in a humidified incubator in 5% CO2 for 72 h, and 2 ul lysis buffer (20 mM Tris HCl, 10 mM EDTA, 0.16% saponin, 1.6% triton X, 10X SYBR Green I supplied as 10,000X […] by Invitrogen) was added to each well. The plates were mixed for 25 sec with gentle shaking and incubated overnight at room temperature in the dark. The following morning, fluorescence intensity at 485(14) nm excitation and 535(25) nm emission wavelengths was measured on an EnVision (Perkin Elmer) plate reader. Plate reads were normalized relative to the control inhibitor (0.29 uM artemisinin) and vehicle (DMSO) wells present on each plate and then corrected by an algorithm using vehicle-only control plates at the beginning and end of the compound plate stack.

Compound	Potency
Nc1ccc(C(=O)Oc2ccccc2)c(O)c1	inactive
O=C(O)CCC(=O)O	inactive
O=C(O)Cc1ccc(CCNS(=O)(=O)c2ccc(Cl)cc2)cc1	inactive
O=C(CCBr)N1CCN(C(=O)CCBr)CC1	inactive
CCOC(N)=O	inactive
CC(=O)Nc1cccc(O)c1	inactive
Nc1ncnc2c1ncn2[C@@H]1O[C@H](COP(=O)(O)O)[C@@H](O)[C@H]1O	inactive
CC(=O)Oc1cccc(C)c1	inactive
COc1ccccc1OC(=O)Oc1ccccc1OC	inactive
Cc1cc(OI)c(C(C)C)cc1-c1cc(C(C)C)c(OI)cc1C	inactive
O=S1(=O)OC(c2ccc(O)cc2)(c2ccc(O)cc2)c2ccccc21	inactive
COC(=O)c1ccccc1C(=O)c1ccc(OCCN2CCCCC2)cc1	inactive
O=C(O)CNC(=O)c1ccccc1I	inactive
Nc1ccncc1N	inactive
CN1CCCN=C1COC(=O)C(O)(c1ccccc1)C1CCCCC1 (stereo not given)	inactive
CCOc1cc(NC(C)=O)ccc1C(=O)OC	inactive
O=C(OOC(=O)c1ccccc1)c1ccccc1	inactive
CCCCOC(=O)c1ccc(N)cc1	inactive
COc1ccc(NS(=O)(=O)c2ccc(N)cc2)nn1	inactive
COc1ccc2cc(CCC(C)=O)ccc2c1	inactive

Compound	Potency
O=C(O)c1ccccc1C(=O)Nc1ccc(S(=O)(=O)Nc2nccs2)cc1	inactive
O=C1CC[C@@H](C(=O)O)N1	inactive
O=C(O)Cn1c(C(=O)Nc2nc(-c3ccccc3Cl)cs2)cc2ccccc21	inactive
NS(=O)(=O)c1ccc(NC(=O)CCC(=O)O)cc1	inactive
COc1ccc(C(=O)NCc2ccc(OCCN(C)C)cc2)cc1OC	inactive
CCCCCCCC(=O)OCC(O)CO (stereo not given)	inactive
CC(=O)Nc1ccc(C(=O)O)cc1	inactive
CC(C(=O)O)c1ccc2c(c1)Cc1cccnc1O2 (stereo not given)	inactive
CN/C(=C\[N+](=O)[O-])NCCSCc1csc(CN(C)C)n1	inactive
Cc1ncc(CO)c(CN)c1O	inactive
O=C(NCCCN1CCOCC1)c1ccc(Cl)cc1	inactive
CCN(CC)CC1CCCCN1CC(=O)N1c2ccccc2C(=O)Nc2cccnc21 (stereo not given)	inactive
Cc1cccc(C)c1NC(=O)CC12CCCN1CCC2	inactive
COc1ccc(Cc2cnc(N)nc2N)cc1OC	inactive
CC(C)=CCC/C(C)=C/CO	inactive
NCC1CCC(C(=O)Oc2ccc(CCC(=O)O)cc2)CC1 (stereo not given)	inactive
NC(=O)NS(=O)(=O)c1ccc(N)cc1	inactive
Nc1ncnc(Nc2ccccc2)n1	inactive
Cc1ccc(S(=O)(=O)NC(=O)NC2CCCCCCC2)cc1	inactive
CCN(CC)C(=O)c1cccc(C)c1	inactive
